According to the supplement of paper PMC10849652:
The full data set covers some 8,800 targets. This sample favours those with a hit. About 0.5% of all pairs of compound and target were hits. A number with no mark means an inactive call.

Tests used:
Test in all cases: log2 fold change, soluble protein after heating vs DMSO (PISA); higher = thermal stabilisation; K562 lysate, 10 uM; active = over 0.2 and 3.5 SD of the protein, either way, in both replicates (recomputed)
lapatinib = compound: CS(=O)(=O)CCNCc1ccc(-c2ccc3ncnc(Nc4ccc(OCc5cccc(F)c5)c(Cl)c4)c3c2)o1 [lapatinib]
How it was run: (§1)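 Dounce homogenisation of K562 pellets in PBS pH 7.4 with 1 mM MgCl2 produced a crude extract, used at 1 mg/mL protein. Exposure to 10 μM compound lasted 30 min, and aliquots were then heated for 3 min across 48°C-58°C, pooled and brought to 0.5% NP-40 at 4°C. The supernatant after 21,000xg for 90 min was quantified by TMTpro 16plex LC-MS/MS with channel sums equalised. Duplicate values are given as log-two fold change in thermal stability relative to solvent controls.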

pictilisib = compound: CS(=O)(=O)N1CCN(Cc2cc3nc(-c4cccc5[nH]ncc45)nc(N4CCOCC4)c3s2)CC1 [pictilisib]
How it was run: as §1

crizotinib = compound: C[C@@H](Oc1cc(-c2cnn(C3CCNCC3)c2)cnc1N)c1c(Cl)ccc(F)c1Cl [crizotinib]
How it was run: as §1

[1] = compound: C[C@H](C1=CC=C(C=C1)C(=O)NC2=C3C=CNC3=NC=C2)N
How it was run: as §1

duvelisib = compound: C[C@H](Nc1ncnc2nc[nH]c12)c1cc2cccc(Cl)c2c(=O)n1-c1ccccc1 [duvelisib]
How it was run: as §1

gandotinib = compound: Cc1cc(Nc2cc(CN3CCOCC3)c3nc(C)c(Cc4ccc(Cl)cc4F)n3n2)n[nH]1 [gandotinib]
How it was run: as §1

tozasertib = compound: Cc1cc(Nc2cc(N3CCN(C)CC3)nc(Sc3ccc(NC(=O)C4CC4)cc3)n2)n[nH]1 [tozasertib]
How it was run: as §1

doramapimod = compound: Cc1ccc(-n2nc(C(C)(C)C)cc2NC(=O)Nc2ccc(OCCN3CCOCC3)c3ccccc23)cc1 [doramapimod]
How it was run: as §1

bafetinib = compound: Cc1ccc(NC(=O)c2ccc(CN3CC[C@H](N(C)C)C3)c(C(F)(F)F)c2)cc1Nc1nccc(-c2cncnc2)n1 [bafetinib]
How it was run: as §1

[2] = compound: Cc1cccc(CC(=O)N2CCc3c2ccc(-c2cn(C)c4ncnc(N)c24)c3F)n1
How it was run: as §1

nilotinib = compound: Cc1cn(-c2cc(NC(=O)c3ccc(C)c(Nc4nccc(-c5cccnc5)n4)c3)cc(C(F)(F)F)c2)cn1 [nilotinib]
How it was run: as §1

[3] = compound: Cc1nc(Nc2n[nH]c3c2CN(C(=O)N[C@H](CN(C)C)c2ccccc2)C3(C)C)c2sccc2n1
How it was run: as §1

dasatinib = compound: Cc1nc(Nc2ncc(C(=O)Nc3c(C)cccc3Cl)s2)cc(N2CCN(CCO)CC2)n1 [dasatinib]
How it was run: as §1

[4] = compound: Cc1ncc(-c2ccnc(Nc3ccc(S(C)(=O)=O)cc3)n2)n1C(C)C
How it was run: as §1

[5] = compound: Cn1cc(-c2ccc3c(c2)CCN3C(=O)Cc2cccc(C(F)(F)F)c2)c2c(N)ncnc21
How it was run: as §1

quisinostat = compound: Cn1cc(CNCC2CCN(c3ncc(C(=O)NO)cn3)CC2)c2ccccc21 [quisinostat]
How it was run: as §1

tipifarnib = compound: Cn1cncc1[C@@](N)(c1ccc(Cl)cc1)c1ccc2c(c1)c(-c1cccc(Cl)c1)cc(=O)n2C [tipifarnib]
How it was run: as §1

[6] = compound: NC(=O)Nc1cc(-c2cccc(F)c2)sc1C(=O)N[C@H]1CCCNC1
How it was run: as §1

[7] = compound: NC(=O)c1cnc(N[C@@H]2CCCC[C@@H]2N)nc1Nc1cccc(-n2nccn2)c1
How it was run: as §1

[8] = compound: NC1(c2ccc(-c3nc4ccn5c(=O)[nH]nc5c4cc3-c3ccccc3)cc2)CCC1
How it was run: as §1

UniProt Q9UKL0, sequence (Q9UKL0 whole entry, looked up): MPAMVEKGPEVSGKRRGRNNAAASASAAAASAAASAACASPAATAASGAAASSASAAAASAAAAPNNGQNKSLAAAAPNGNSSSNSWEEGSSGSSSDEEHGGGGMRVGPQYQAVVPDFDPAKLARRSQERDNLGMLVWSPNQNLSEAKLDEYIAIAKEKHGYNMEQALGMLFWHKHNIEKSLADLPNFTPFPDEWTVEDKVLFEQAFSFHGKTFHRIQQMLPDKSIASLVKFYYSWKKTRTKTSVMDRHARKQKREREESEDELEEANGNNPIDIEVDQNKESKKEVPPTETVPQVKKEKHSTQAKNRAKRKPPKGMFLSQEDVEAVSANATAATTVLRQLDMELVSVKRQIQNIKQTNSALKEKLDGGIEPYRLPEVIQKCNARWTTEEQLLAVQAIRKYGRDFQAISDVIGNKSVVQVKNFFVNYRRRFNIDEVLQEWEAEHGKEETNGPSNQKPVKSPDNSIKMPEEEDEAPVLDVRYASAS
UniProt Q9H974, sequence (Q9H974 whole entry, looked up): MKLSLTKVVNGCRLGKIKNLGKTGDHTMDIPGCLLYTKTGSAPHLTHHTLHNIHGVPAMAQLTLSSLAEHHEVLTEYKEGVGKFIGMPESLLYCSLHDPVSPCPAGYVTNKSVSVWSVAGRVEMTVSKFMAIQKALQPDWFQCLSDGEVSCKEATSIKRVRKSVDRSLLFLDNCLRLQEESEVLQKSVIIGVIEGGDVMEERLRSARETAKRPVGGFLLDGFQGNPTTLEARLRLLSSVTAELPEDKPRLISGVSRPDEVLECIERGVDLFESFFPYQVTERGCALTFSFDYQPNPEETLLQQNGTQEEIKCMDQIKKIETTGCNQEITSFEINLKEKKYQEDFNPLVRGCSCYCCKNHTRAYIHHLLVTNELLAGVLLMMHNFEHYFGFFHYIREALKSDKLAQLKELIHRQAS
UniProt Q96EE3, sequence (Q96EE3 whole entry, looked up): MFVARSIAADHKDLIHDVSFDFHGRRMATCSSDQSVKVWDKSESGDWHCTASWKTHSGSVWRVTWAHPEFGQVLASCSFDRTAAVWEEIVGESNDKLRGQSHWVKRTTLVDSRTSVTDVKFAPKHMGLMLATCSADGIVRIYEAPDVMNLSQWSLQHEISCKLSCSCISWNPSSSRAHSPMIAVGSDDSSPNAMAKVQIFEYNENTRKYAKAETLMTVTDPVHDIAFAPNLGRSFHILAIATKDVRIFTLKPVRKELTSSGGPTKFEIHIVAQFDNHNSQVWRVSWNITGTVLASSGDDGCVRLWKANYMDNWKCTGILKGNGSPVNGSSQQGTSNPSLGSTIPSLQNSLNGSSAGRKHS
UniProt P60059, sequence (P60059 whole entry, looked up): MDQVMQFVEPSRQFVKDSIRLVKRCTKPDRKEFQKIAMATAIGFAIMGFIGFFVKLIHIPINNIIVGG
UniProt Q9Y4B4, sequence (Q9Y4B4 whole entry, looked up): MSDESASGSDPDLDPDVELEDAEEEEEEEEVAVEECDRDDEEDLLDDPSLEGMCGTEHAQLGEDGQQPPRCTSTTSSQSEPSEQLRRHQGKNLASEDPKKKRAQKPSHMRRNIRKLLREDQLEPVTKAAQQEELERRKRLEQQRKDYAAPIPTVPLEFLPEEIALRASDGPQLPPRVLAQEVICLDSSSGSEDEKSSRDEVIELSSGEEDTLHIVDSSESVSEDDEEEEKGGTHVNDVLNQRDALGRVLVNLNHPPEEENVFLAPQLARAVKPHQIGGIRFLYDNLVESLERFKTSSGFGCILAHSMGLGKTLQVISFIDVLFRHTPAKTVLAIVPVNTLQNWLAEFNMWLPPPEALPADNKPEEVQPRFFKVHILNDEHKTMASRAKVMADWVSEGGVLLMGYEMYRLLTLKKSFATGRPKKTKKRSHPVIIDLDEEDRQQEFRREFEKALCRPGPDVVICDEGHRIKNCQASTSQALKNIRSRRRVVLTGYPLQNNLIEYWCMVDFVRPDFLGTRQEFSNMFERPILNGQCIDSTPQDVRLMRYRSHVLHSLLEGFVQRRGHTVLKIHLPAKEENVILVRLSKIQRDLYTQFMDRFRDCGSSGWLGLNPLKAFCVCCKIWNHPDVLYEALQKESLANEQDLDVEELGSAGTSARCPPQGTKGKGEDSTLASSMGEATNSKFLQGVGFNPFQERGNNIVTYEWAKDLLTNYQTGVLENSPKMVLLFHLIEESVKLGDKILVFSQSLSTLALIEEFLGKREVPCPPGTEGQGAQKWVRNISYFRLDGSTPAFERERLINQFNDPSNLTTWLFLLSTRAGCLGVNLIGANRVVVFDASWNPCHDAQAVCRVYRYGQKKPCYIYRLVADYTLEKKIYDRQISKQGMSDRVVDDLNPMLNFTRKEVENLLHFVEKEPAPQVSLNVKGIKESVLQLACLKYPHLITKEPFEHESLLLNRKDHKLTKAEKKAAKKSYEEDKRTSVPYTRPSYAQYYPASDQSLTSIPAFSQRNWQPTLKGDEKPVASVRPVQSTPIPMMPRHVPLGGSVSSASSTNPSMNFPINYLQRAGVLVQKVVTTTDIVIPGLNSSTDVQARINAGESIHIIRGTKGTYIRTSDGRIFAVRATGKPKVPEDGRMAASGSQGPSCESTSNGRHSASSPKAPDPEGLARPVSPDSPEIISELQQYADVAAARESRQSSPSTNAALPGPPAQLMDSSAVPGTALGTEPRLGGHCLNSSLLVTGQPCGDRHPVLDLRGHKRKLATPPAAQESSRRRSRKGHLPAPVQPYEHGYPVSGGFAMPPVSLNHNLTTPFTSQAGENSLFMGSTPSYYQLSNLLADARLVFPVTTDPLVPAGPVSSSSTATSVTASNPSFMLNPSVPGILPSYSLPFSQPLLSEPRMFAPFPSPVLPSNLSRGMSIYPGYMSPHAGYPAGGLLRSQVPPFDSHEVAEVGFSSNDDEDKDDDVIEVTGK
UniProt Q9GZR2, sequence (Q9GZR2 whole entry, looked up): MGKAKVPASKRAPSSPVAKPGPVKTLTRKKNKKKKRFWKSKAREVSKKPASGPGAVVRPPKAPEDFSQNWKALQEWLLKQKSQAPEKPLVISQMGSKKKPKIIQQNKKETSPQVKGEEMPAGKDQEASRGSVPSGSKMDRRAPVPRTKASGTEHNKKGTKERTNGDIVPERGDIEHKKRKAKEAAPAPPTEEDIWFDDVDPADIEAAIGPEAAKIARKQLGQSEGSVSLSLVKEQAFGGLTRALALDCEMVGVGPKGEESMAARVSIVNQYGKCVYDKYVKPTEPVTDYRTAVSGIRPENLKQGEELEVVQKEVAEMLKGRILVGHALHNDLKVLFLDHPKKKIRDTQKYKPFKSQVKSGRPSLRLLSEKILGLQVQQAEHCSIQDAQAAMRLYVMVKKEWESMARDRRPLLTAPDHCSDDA
UniProt Q8NBX0, sequence (Q8NBX0 whole entry, looked up): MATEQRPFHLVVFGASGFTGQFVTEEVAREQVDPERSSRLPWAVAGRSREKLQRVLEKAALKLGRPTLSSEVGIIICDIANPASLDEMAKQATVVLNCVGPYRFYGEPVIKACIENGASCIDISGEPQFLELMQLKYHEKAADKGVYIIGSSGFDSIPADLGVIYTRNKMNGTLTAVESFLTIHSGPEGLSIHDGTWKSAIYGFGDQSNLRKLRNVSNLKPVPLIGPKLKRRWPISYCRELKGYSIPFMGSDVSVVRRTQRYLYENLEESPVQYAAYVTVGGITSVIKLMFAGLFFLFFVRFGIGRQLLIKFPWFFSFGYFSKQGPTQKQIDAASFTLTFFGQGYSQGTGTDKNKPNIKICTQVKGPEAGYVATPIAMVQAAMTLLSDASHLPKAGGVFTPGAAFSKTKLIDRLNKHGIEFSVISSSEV
UniProt P53611, sequence (P53611 whole entry, looked up): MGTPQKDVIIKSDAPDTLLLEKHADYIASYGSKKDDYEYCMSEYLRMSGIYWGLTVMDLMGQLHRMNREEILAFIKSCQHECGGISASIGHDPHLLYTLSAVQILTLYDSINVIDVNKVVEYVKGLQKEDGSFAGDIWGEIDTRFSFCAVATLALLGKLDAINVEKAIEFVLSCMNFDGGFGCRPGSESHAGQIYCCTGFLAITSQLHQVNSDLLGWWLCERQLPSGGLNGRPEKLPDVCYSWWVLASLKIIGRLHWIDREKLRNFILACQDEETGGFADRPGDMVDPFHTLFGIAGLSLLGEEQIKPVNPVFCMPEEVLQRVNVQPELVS
UniProt Q9Y3T6, sequence (Q9Y3T6 whole entry, looked up, one chain of several): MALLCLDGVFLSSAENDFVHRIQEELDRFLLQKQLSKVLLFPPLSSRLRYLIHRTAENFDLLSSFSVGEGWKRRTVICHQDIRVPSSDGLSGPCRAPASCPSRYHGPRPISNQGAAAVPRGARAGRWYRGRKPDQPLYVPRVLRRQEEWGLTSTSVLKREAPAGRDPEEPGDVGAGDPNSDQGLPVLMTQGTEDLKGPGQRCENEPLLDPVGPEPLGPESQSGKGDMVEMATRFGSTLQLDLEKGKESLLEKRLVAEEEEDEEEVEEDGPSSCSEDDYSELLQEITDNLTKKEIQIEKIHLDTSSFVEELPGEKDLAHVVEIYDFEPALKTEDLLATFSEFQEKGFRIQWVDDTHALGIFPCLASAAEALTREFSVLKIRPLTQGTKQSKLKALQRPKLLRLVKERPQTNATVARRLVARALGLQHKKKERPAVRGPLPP
UniProt O15541, sequence (O15541 whole entry, looked up): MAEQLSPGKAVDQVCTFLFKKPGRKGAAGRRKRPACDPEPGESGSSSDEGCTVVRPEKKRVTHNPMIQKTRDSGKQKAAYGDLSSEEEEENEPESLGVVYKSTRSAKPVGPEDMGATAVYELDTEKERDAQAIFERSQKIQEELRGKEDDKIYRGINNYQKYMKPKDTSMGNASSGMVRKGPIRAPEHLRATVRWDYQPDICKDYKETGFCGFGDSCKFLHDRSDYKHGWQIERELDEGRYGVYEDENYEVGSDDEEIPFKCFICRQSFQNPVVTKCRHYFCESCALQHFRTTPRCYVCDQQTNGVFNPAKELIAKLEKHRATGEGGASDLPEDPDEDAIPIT

| Target | log2 fold change (lapatinib) | log2 fold change (pictilisib) | log2 fold change (crizotinib) | log2 fold change [1] | log2 fold change (duvelisib) | log2 fold change (gandotinib) | log2 fold change (tozasertib) | log2 fold change (doramapimod) | log2 fold change (bafetinib) | log2 fold change [2] | log2 fold change (nilotinib) | log2 fold change [3] | log2 fold change (dasatinib) | log2 fold change [4] | log2 fold change [5] | log2 fold change (quisinostat) | log2 fold change (tipifarnib) | log2 fold change [6] | log2 fold change [7] | log2 fold change [8] |
| --- | --- | --- | --- | --- | --- | --- | --- | --- | --- | --- | --- | --- | --- | --- | --- | --- | --- | --- | --- | --- |
| RALGAPA1 isoform 6 (UniProt Q6GYQ0) | -0.075 | -0.157 | 0.036 | -0.28 (active) | 0.074 | 0.257 | -0.006 | 0.062 | -0.026 | 0.321 | -0.05 | -0.044 | -0.018 | -0.066 | 0.071 | -0.15 | 0.019 | 0.039 | 0.052 | -0.08 |
| QTRT2 isoform 4 (UniProt Q9H974) | -0.016 | -0.037 | -0.018 | -0.297 (active) | -0.008 | 0.185 | 0.003 | -0.029 | -0.089 | 0.256 (active) | -0.001 | -0.024 | 0.005 | -0.024 | -0.051 | -0.059 | 0.022 | 0.022 | 0.004 | 0.021 |
| RNF213, A0A0A0MTC1 | -0.012 | -0.014 | -0.064 | -0.043 | 0.008 | -0.123 | 0.043 | 0.033 | -0.066 | 0.052 | 0.015 | -0.016 | -0.027 | -0.019 | 0.035 | -0.033 | 0.001 | 0.071 | 0.015 | -0.016 |
| R3HCC1 (UniProt Q9Y3T6) | -0.018 | -0.049 | 0 | -0.034 | 0 | 0.089 | 0.006 | 0.044 | 0.002 | 0.08 | -0.023 | 0.012 | 0.043 | 0.011 | -0.049 | -0.014 | -0.058 | -0.036 | 0.003 | 0.038 |
| RAD54L2 (UniProt Q9Y4B4) | -0.209 | -0.018 | -0.037 | -0.174 | 0.026 | -0.163 | -0.166 | -0.02 | -0.095 | 0.067 | -0.037 | -0.03 | -0.053 | -0.047 | -0.15 | -0.009 | -0.105 | -0.013 | 0.035 | -0.091 |
| SCCPDH (UniProt Q8NBX0) | 0.108 | 0.006 | 0.394 | -0.179 | 0.195 | 0.869 (active) | -0.052 | -0.102 | -0.015 | 0.034 | 0.12 | -0.002 | 0.058 | 0.151 | -0.019 | -0.058 | 0.049 | -0.217 | -0.081 | 0.022 |
| RPS4X (UniProt P62701) | -0.006 | 0.009 | -0.024 | 0.209 | 0.012 | -0.038 | -0.018 | -0.01 | -0.008 | -0.04 | 0.01 | -0.023 | 0.025 | -0.002 | -0.003 | 0.016 | 0.01 | -0.001 | -0.034 | 0.008 |
| RCOR1 (UniProt Q9UKL0) | -0.056 | -0.069 | 0.048 | -0.083 | -0.004 | -0.009 | 0.019 | -0.061 | -0.056 | 0.041 | -0.024 | -0.006 | -0.054 | 0.009 | 0.003 | 0.015 | -0.022 | 0.043 | -0.015 | 0.099 |
| RABGGTB (UniProt P53611) | -0.02 | 0.006 | -0.031 | 0.135 | 0.043 | -0.051 | -0.023 | 0.016 | -0.087 | 0.028 | 0.005 | 0.003 | 0.017 | 0.006 | -0.009 | -0.02 | -0.013 | 0.033 | -0.016 | 0.031 |
| RNF113A (UniProt O15541) | 0.012 | 0.021 | 0.024 | -0.072 | -0.009 | 0.068 | 0.002 | 0.016 | 0 | 0.034 | 0.003 | -0.004 | -0.015 | 0.007 | 0.04 | 0.063 | -0.019 | -0.068 | -0.005 | -0.002 |
| RANBP2 (UniProt P49792) | 0.002 | -0.001 | -0.01 | -0.009 | -0.014 | -0.069 | 0.001 | -0.002 | -0.02 | 0.06 | -0.018 | 0.001 | -0.059 | 0.006 | 0.021 | -0.05 | -0.055 | 0.046 | 0.007 | -0.003 |
| REXO4 (UniProt Q9GZR2) | 0 | -0.128 | 0.017 | 0.349 (active) | -0.003 | -0.169 | -0.017 | -0.056 | -0.06 | -0.139 | -0.001 | -0.009 | -0.008 | 0.021 | 0.008 | 0.013 | 0.015 | 0.03 | -0.045 | 0.034 |
| RPS29 (UniProt P62273) | -0.024 | 0.03 | 0.054 | 0.793 (active) | -0.02 | -0.202 | -0.128 | -0.105 | 0.205 | -0.315 | 0.117 | 0.072 | 0.22 | 0.061 | 0.112 | 0.361 | 0.094 | -0.116 | -0.024 | -0.068 |
| RPL31 (UniProt P62899) | -0.01 | 0.009 | 0.016 | -0.006 | 0.004 | 0.005 | -0.006 | -0.041 | -0.023 | 0.029 | 0.007 | -0.034 | 0.046 | -0.036 | -0.038 | 0.043 | 0.021 | -0.004 | -0.018 | 0.005 |
| SEH1L isoform 1 (UniProt Q96EE3) | -0.03 | -0.009 | 0.01 | -0.027 | -0.049 | 0.029 | 0.011 | 0.007 | -0.085 | 0.052 | -0.009 | -0.019 | 0.032 | 0.006 | 0.007 | -0.008 | -0.008 | 0 | 0.003 | -0.028 |
| SEC61G (UniProt P60059) | -0.094 | 0.139 | 0.209 | -0.331 | 0.105 | 0.46 (active) | -0.168 | 0.098 | -0.192 | 0.338 | -0.007 | -0.061 | 0 | 0.089 | -0.033 | -0.045 | 0.134 | -0.01 | 0.023 | 0.053 |
